Screens as filed in PubChem.
Shown are actives, neighbours in structure and some others; about 12% of the full set was active somewhere.
Sm TGR inh: S. mansoni TGR enzyme inhibition; 360,000 compounds, 3% hits; purified TGR, DTNB reduction, TNB absorbance 405 nm; Potency, µM (series often up to 114 µM), for inactives: at the highest dose activity change, negative = inhibition, hits mostly inhibitors; Q962Y6; AID 485364; active = well fitted inhibition curve with a large enough effect; inconclusive = small, poorly fitted or top-dose-only effect; inactive = no such curve, though single readings can be large or run the other way; note: potency is the fitted concentration of half-maximal effect; % is set by controls: 0 for no effect and ±100 for the full control effect; nearly all actives have a fitted effect of over 60% in size
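TGR 20 nM + NADPH 100 uM (dispensed conc.), cpd preinc 15 min RT; start with NADPH (500 uM addition) then DTNB (15 mM addition). Kinetic TNB absorbance, 405 nm filter. Four-parameter Hill fit across titration.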
Shiga inhibitor: inhibitors of Shiga toxin in Vero cells. Vero cells, Shiga toxin protein synthesis inhibition reporter. inhibition, % at 38.7 µM. 290,000 compounds, 9.2% hits; in the data active = inhibition mostly above about 28%, no sharp cut-off; inactive = mostly below about 43%; note: 0% is about no effect
Cycloheximide cs: counter-screen hit for Shiga toxin inhibitors, cycloheximide; cell reporter, cycloheximide protein synthesis inhibition counterscreen; max response, %; 300,000 compounds, 12% hits; AID 2314; in the data active = max response mostly above about 13%, no sharp cut-off; inactive = mostly below about 14%; note: read at 38.3 µM for the half of the compounds with a filed dose; 0% is about no effect
FMDV inh: foot and mouth disease virus antiviral activity; FMDV antiviral cell-based qHTS; Potency, µM (doses to about 57.9 µM), for the others: top-dose activity change, negative = inhibition, usual class: inhibitors; 410,000 compounds, 1.2% hits; calls by dose curve; tested in HEK293T cells; note: read-out not given here; potency is the fitted concentration of half-maximal effect; % is set by controls: 0 for no effect and ±100 for the full control effect; nearly all actives have a fitted effect of over 45% in size
* hit, by the source's call; i = inactive; ? = inconclusive; . = no result given; [ ] = dose if it differs, or a comment.

SMILES	Sm TGR inh	Shiga inhibitor	Cycloheximide cs	FMDV inh
CC(C)n1cnc2c(Nc3cccc(F)c3)nc(NCCO)nc21	6%	25	19*	44%
CCCn1c(=O)[nH]c2nc(-c3ccc(S(=O)(=O)O)cc3)[nH]c2c1=O	.	-2	-6	0%
O=C(NNC(=S)Nc1ccccc1)c1ccc(O)cc1	20%	73*	45*	84%
CSc1ccccc1OCc1cc(C(=O)N(C)Cc2cnccn2)no1	0%	110*	52*	23%
CSCC[C@H](NC(=O)[C@@H]1Cc2ccccc2CN1)C(=O)Nc1ccc2c(c1)OCO2	-14%	34	48*	9%
CC1CCN(Cc2c(O)ccc3c2O/C(=C\c2ccco2)C3=O)CC1	1µM*	-10	-1	3%
Cc1c2cnn(CC(=O)NCC(C)c3ccccc3)c(=O)c2c(C)n1Cc1cccc(Cl)c1 (stereo not given)	-3%	.	.	-5%
COc1ccc(C(=O)Nc2ccccc2C(=O)N/N=C/c2ccncc2)cc1OC	-1%	13	13	14µM*
CCn1nc(-c2ccccc2)c(-c2ccccc2)c(C(=O)Nc2ccccc2C(N)=O)c1=O	3%	.	.	-7%
C1=C(c2cn(-c3nc4ccccc4s3)nn2)CCCC1	.	.	.	0%
CN1CCc2nc(SCC(=O)Nc3ccc(OC(F)(F)F)cc3)c(C#N)c(-c3cccs3)c2C1	35µM*	1	5	2%
CCOC(=O)c1cc(C)sc1NC(=O)CSc1nccn1C	3%	111*	50*	0%
COc1ccc(/C=N/NS(=O)(=O)c2ccc(F)cc2)cc1COc1cc(F)ccc1[N+](=O)[O-]	1%	17	-2	-15%
C=CCNC(=O)c1c(Br)cnn1-c1ccc(C)cc1	9%	59*	45*	30%
CCC(C)(C)n1nnnc1CN(Cc1cc2cc(OC)c(OC)cc2[nH]c1=O)C1CCCC1	25µM*	-5	6	-11%
Cc1cnc(C(=O)OCC(=O)c2csc(N3CCCCC3)n2)cn1	-27%	36	51*	37%
Cc1ccc(-c2cnc(-c3ccncc3)o2)cc1	-11%	95*	33*	22%
N/C(=N\OC(=O)CCCOc1ccccc1)c1cccc([N+](=O)[O-])c1	8%	13	-3	-9%
Cc1ccccc1OCC(=O)OCC(=O)c1cc(C)n(C2CC2)c1C	0%	.	.	-8%
c1ccc(CCn2nnc3ccccc32)cc1	-16%	189*	50*	19%
Cc1c(CC(=O)NCCc2ccccc2F)c(=O)oc2c(C)c3occ(C(C)(C)C)c3cc12	-2%	.	.	-21%
CC1CCc2nn(CC(=O)Nc3cccc(C(F)(F)F)c3)c(=O)cc2C1 (stereo not given)	12%	.	.	-22%
Cc1ccc2nc(SCC(=O)N3c4ccccc4CC3C)c(C)cc2c1 (stereo not given)	11%	-4	18	?
COc1ccccc1NC(=O)CSc1nc2ccccc2c(=O)n1CCC(=O)NC1CCCCC1	-2%	.	.	-13%
CN(C)c1ccc(/C=N/NC(=O)c2nonc2N)cc1[N+](=O)[O-]	7%	133*	41*	37%
SMILES	Sm TGR inh	Shiga inhibitor	Cycloheximide cs	FMDV inh
N/C(=C\C(=O)c1cc(Cl)ccc1O)C(Cl)(Cl)Cl	?	24	13*	0%
CCCN=Cc1sc2ccc(OCC)cc2c1O	-19%	101*	41*	.
Fc1cccc2sc(N3CCCCC3)nc12	3%	57*	54*	53%
O=C(COC(=O)c1ncc(Cl)c(Cl)c1Cl)Nc1ccc(Cl)cn1	40µM*	.	.	-16%
C/C(=N/NC(=O)c1ccoc1C)c1ccc(NC(=O)C2CCCC2)cc1	-1%	65*	58*	21%
O=C(NCc1cccnc1)C1CC(c2ccc(F)cc2)=NO1 (stereo not given)	-26%	45	2	-9%
COc1ccc(-n2c(SCC(=O)NCc3ccc(Cl)cc3)nc3ccsc3c2=O)cc1	-17%	.	.	-10%
COc1ccc(CCCc2nnc(SCC(=O)Nc3cccc(F)c3C)o2)cc1	6%	.	.	-11%
O=C(CCc1nnc(Cc2cccc(C(F)(F)F)c2)o1)NC1CC1	12%	15	2	28%
COc1cc2c(cc1OC)C(c1ccccc1O)N(C1CC(=O)N(c3ccccc3)C1=O)CC2 (stereo not given)	10µM*	-13	-1	-16%
CC(C)CN1C(=O)c2ccc(NC(=O)c3cccs3)cc2C1=O	13%	193*	40*	11%
Cc1cc2c(s1)c(C#N)c(C(=O)NCc1ccccc1F)n2C	-18%	.	.	.
O=C(Nc1nc2c(F)cccc2s1)C1CC1	-2%	54*	36*	18%
Cc1cc(C)n2nc(SCc3c(F)cccc3Cl)nc2n1	6%	23	13	21%
COc1ccc(CN2C(=O)N(c3ccc(F)cc3)C(=O)C2CC(=O)Nc2ccccc2)cc1 (stereo not given)	0%	.	.	-14%
CN1CCN(/N=C/c2ccc(-c3ccccc3)cc2)CC1	-20%	63*	49*	1%
C=C1c2cccc(OC)c2O[C@H](C(=O)OCC)[C@@H]1CCC(C)C	.	i	10	.
Cn1cnc2c(=O)oc3ccc(S(=O)(=O)N4CCN(c5cccc(Cl)c5)CC4)cc3c21	1%	.	.	-13%
COc1cc(Cl)c(C)cc1NC(=O)c1nn(C)c2c1CSc1ccccc1-2	6%	.	.	-8%
COc1ccc(OCc2ccc(-c3nc(C#N)c(NC(C)c4ccccc4)o3)o2)cc1 (stereo not given)	6%	.	.	-18%
CCOC(=O)C1(C(=O)OCC)COC(=O)C1CN1Cc2cc3ccccc3nc2C1 (stereo not given)	.	.	.	28µM*
CC(C)c1ccc(Nc2c(-c3ccc(N(C)C)cc3)nc3cnccn23)cc1	-5%	.	.	-4%
COc1ccc(NC(=O)c2c(C)oc3ccc(O)c(CN4CCN(C)CC4)c23)cc1Cl	4%	.	.	-29%
Fc1cccc(F)c1-c1nc(-c2ccc(Cl)cc2)no1	9%	63*	56*	49%
O=C(/C=C/c1ccco1)N/C(=C\c1ccccc1)C(=O)NCCc1nc2ccccc2[nH]1	50µM*	37*	9	7%
SMILES	Sm TGR inh	Shiga inhibitor	Cycloheximide cs	FMDV inh
COc1ccc(C(=O)COC(=O)c2cccnc2SC)cc1	8%	48	30*	47%
O=C1/C(=C\c2ccccc2)C[C@@]2(O)[C@H]3Cc4ccc(O)c5c4[C@@]2(CCN3CC2CC2)[C@H]1O5	.	.	.	10µM*
O=C(NCCc1ccc(Cl)cc1)c1c2c(nc3ccccc13)C(=O)N(C1CCCCC1)C2	-5%	.	.	-16%
CCCOc1ccc(C(=O)Nc2nonc2-c2ccc(OCC)cc2)cc1	-4%	.	.	6%
ON=C1c2cc(OCCN3CCCCC3)ccc2-c2ccc(OCCN3CCCCC3)cc21	-21%	14	10	-10%
O=C1c2ccccc2CN1c1ccccc1	2%	54*	38*	8%
CC(=O)N(CN1C(=O)CCC1=O)c1ccc(Cl)c(Cl)c1	13%	-11	-3	11µM*
CCOC(=O)c1ccc(-c2c(-c3ccc4c(c3)OCO4)noc2-c2ccsc2)cc1F	0%	-3	-1	-28%
CCOc1ccc(CCNC(=O)CCCc2nnc3n(CCCOC)c(=O)c4sccc4n23)cc1	-3%	.	.	-7%
